By inhibition is commonly meant the drop in the measured response relative to a control, in per cent.

Inconclusive results are not listed. Calls of active or inactive are those of the source.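 Rule for the calls, unless noted: active = percent response above a set limit, the screen-wide mean plus 3 SD (cut at about 130% in these data); inactive = the rest.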

The nature of assay [1]: yeast TOR pathway RPL19A-GFP modulators, primary screen, cell-based, S. cerevisiae, multiplex flow cytometry (AID 1862; in the data active = percent of DMSO control GFP below about 86%;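 note: lower values mimic rapamycin by blocking the RPL19A rise seen in DMSO cells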). The conditions noted are these: S. cerevisiae RPL19A-GFP strain, flow cytometry fluorescence, 3 h; at 10 µM; stronger effect = lower value. (Flow cytometry measures light scatter and fluorescence of single cells or particles in a stream.)
A short description of assay [2]: modulators of MEP2-GFP levels in yeast, primary screen, S. cerevisiae, multiplex flow cytometry (AID 1867;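 active = GFP response, as percent of the DMSO control, above the screen-wide mean plus 3 SD, about 139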;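 note: median GFP channel fluorescence of barcode-gated MEP2-GFP cells measured by flow cytometry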). The note with it: S. cerevisiae MEP2-GFP strain, 3 h, at 10 µM, stronger effect = higher value, 100% means same as DMSO wells.
Assay [3] is described as follows: modulators of CIT2-GFP expression in yeast, primary screen, S. cerevisiae, GFP fusion, multiplex flow cytometry (AID 1870).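 Note: barcoded CIT2-GFP strain pooled with four other GFP strains with rapamycin as positive control; median GFP fluorescence per well over plate mean of DMSO wells so 100% = DMSO.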 The note with it: 3 h, at 10 µM, stronger effect = higher value.
The nature of assay [4]: modulators of LAP4-GFP expression in yeast, primary screen, S. cerevisiae, multiplex flow cytometry (AID 1873;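 active = GFP signal, as percent of the solvent control, above the screen mean plus 3 SD, about 149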). The conditions noted are these: 3 h, at 10 µM, stronger effect = higher value.
Assay [5] is described as follows: modulators of AGP1-GFP expression in yeast TOR pathway, primary screen, cell-based, multiplex flow cytometry, S. cerevisiae (AID 1887;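 active = GFP signal above the screen-wide mean plus 3 SD, that is over about 124.5% of the solvent control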;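 note: AGP1-GFP fusion strain of S. cerevisiae within a five-strain barcoded multiplex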). The conditions noted are these: 3 h, at 10 µM, stronger effect = higher value.
Assay [6] is described as follows: inhibitors of CD8+ T cell-vesicle binding, pilot screen, LFA-1/ICAM-1 modulator project, MLPCN validation set, flow cytometry (AID 2523;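 active = response below a set limit, under 55% cells CD8-positive and vesicle-bound, and CD8 cells' 90th-percentile brightness under 279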;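 for vesicle binding response: mean PE anti-B7-1 fluorescence of CD8+ cells relative to row control; 100% = QL9-loaded vesicles with DMSO vehicle in the same plate row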). The note with it: 2C mouse CD8+ T cells, at 7 µM, stronger effect = lower value; double positive events: measured here: CD8+/vesicle+ event percentage.
The target in assay [7] is Integrin beta-1 (Homo sapiens) + Integrin alpha-4 (Homo sapiens) (UniProt P13612+P05556). As to the kind of experiment: inhibition of HUTS-21 binding to VLA-4, pilot screen, VLA-4 allosteric modulator project, U937 cells, HUTS-21 mAb, flow cytometry, validation set (AID 2674;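 active = inhibition above 50%, about 3 SD of the validation set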;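 note: antibody binding induced by the VLA-4 ligand LDV present at three times its Kd; 0% = LDV ligand with antibody and no compound and 100% = antibody without LDV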). The note with it: HUTS-21 LIBS mAb binding, at 6.7 µM, stronger effect = higher value, binding induced by LDV ligand.

Assay [8] in a line: superoxide lowering in aged yeast cells, pilot screen, validation compound set (AID 2706;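 active = superoxide response below 65% of plate, a cut near 3 SD across the whole screen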;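 note: yeast exposed to compound for one week at 30 degrees C before staining; 100% = mean of all compound wells on the same plate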). The note with it: S. cerevisiae aging, superoxide DHE fluorescence; at 10 µM; stronger effect = lower value.
Assay [9] concerns the target Beta-adrenergic receptor kinase 1 (Homo sapiens) (UniProt P25098). As to the kind of experiment: GRK2 binders displacing RNA aptamer, biochemical, validation, human GRK2, bead flow cytometry (AID 488806;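 active = aptamer binding inhibition above 30%, about 3 SD of noise from non-fluorescent compounds; inactive = inhibition at or below 30%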). The note with it: bead-bound GRK2, FAM-aptamer displacement, at 10 µM, stronger effect = higher value.
The target of assay [10] is Beta-2 adrenergic receptor (Homo sapiens) (UniProt P07550). As to the kind of experiment: beta2AR agonists driving receptor internalization, pilot screen, cell-based, FAP fluorogen, flow cytometry, validation set (AID 504459;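 active = percent response above 42, roughly 3 SD of non-fluorescent test compounds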;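 note: agonist-driven loss of surface beta2AR via internalization measured by FAP dye flow cytometry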). The conditions noted are these: Am2.2-beta2AR cells, FAP surface receptor flow cytometry; at 10 µM; stronger effect = higher value.
Assay [11] deals with AP-2 complex subunit beta (Homo sapiens) (UniProt P63010). As to the kind of experiment: inhibitors of arrestin peptide binding to AP2, pilot screen, biochemical, validation set, GST-AP2 beads, flow cytometry (AID 504541;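 active = inhibition above 54%, about 3 SD of non-fluorescent compounds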;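 note: AP2 carries R879A mutation and is captured from E. coli lysate; bead-bound FITC arrestin peptide fluorescence measuring arrestin peptide binding to AP2; 0% = DMSO wells and 100% = excess unlabeled arrestin peptide control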). The conditions noted are these: FITC arrestin peptide, at 10 µM, stronger effect = higher value, AP2 beta2 appendage fragment, R879A mutant.
A short description of assay [12]: yeast V-ATPase proton transport modulators, S. cerevisiae, pHLuorin, HTS validation (AID 504600; in the data active = response above about 15%;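 note: plate controls were DMSO for no effect and reference compound for full effect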). The note with it: S. cerevisiae pHLuorin cytosolic pH, at 10 µM, stronger effect = higher value.
Assay [13] deals with anti-desmoglein-3 scFv antibody binding to human DSG3. As to the kind of experiment: inhibitors of anti-DSG3 scFv binding to DSG3, pilot screen, biochemical, validation compound set, bead-based, flow cytometry (AID 588368;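 active = binding below the plate cutoff, the plate median minus 3 SD, with a reading above zero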;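 note: signal is the median channel fluorescence of bead-bound GFP antibody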). The note with it: Protein G beads, DSG3-Fc, scFv-GFP binding, at 10 µM, stronger effect = lower value.
The nature of assay [14]: inhibitors of fungal efflux pumps CDR1, CDR2, MDR1, pilot screen, validation compound set, multiplex, phenotypic (AID 588506;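 active = efflux inhibition above 0.42, the validation set average plus 4 SD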;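 note: Nile Red retained in cells so higher fluorescence means more efflux inhibition; 0 = negative control wells and 1 = enniatin B 25 µM full block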). The conditions noted are these: S. cerevisiae pump-expressing triplex, Nile Red efflux flow cytometry; at 10 µM; stronger effect = higher value; the pumps come from Candida albicans.
Assay [15] addresses ATP-binding cassette sub-family B member 6 (Homo sapiens) (UniProt Q9NP58). As to the kind of experiment: ABCB6 transporter inhibitors, pilot screen, K562-ABCB6 cells, flow cytometry, validation set (AID 588550;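 active = inhibition above the screen-wide mean plus 3 SD, about 51%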;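 note: 0% = DMSO wells and 100% = benzethonium chloride 70 µM positive control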). The conditions noted are these: K562-ABCB6 porphyrin accumulation, 1 h, at 10 µM, stronger effect = higher value.
A short description of assay [16]: promoters of myeloid differentiation in arrested cells, primary screen, cell-based, GFP/MAC1 double positive, flow cytometry, validation set (AID 588685;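 active = differentiation response of at least 50%, scaled between solvent and reference control, from cells with both markers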;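 note: compound exposure lasts four days before antibody staining and flow analysis; 0% = DMSO wells and 100% = 5 µM fulvestrant positive control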). The note with it: ER-HoxA9 marrow cells, stronger effect = higher value, normalized: vehicle 0, fulvestrant 100.

Chain of Beta-2 adrenergic receptor (Homo sapiens) (P07550 whole entry, looked up): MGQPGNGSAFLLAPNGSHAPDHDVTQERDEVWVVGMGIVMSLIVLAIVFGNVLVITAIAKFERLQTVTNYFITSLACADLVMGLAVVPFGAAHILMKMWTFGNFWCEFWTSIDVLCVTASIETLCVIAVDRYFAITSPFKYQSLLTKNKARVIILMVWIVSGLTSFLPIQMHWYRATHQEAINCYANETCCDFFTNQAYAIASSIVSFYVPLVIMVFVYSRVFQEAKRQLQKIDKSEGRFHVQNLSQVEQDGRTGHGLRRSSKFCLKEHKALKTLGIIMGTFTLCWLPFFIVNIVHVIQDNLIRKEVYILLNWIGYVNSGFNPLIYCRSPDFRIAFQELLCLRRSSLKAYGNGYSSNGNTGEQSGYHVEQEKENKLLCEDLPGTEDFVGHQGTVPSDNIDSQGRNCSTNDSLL
Chain of AP-2 complex subunit beta (Homo sapiens) (P63010 whole entry, looked up, the tested form may be a part, one chain of several): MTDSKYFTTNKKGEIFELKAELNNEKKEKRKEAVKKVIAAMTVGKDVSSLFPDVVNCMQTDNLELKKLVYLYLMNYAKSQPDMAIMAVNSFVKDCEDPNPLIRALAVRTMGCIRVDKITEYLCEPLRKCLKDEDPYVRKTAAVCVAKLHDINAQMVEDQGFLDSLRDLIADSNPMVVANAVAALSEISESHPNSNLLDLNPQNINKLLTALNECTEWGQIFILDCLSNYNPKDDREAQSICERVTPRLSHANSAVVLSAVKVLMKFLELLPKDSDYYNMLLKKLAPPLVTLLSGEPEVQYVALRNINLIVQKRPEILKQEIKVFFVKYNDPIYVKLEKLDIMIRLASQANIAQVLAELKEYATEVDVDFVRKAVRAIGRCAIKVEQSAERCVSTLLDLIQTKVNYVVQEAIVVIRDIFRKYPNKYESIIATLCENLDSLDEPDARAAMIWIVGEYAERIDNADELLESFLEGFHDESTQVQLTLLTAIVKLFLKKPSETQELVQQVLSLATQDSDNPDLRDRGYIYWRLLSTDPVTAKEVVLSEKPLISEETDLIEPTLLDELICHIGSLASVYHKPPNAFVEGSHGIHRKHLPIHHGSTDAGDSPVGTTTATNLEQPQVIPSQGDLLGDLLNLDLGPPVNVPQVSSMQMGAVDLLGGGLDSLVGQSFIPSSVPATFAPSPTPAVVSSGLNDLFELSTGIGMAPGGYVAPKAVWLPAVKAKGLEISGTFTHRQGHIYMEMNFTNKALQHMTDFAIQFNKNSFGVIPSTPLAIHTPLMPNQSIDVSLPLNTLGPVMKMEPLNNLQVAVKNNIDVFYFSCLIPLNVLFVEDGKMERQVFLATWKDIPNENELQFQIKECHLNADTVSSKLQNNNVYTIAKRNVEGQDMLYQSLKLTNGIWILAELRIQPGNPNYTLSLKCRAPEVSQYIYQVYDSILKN
Chain of ATP-binding cassette sub-family B member 6 (Homo sapiens) (Q9NP58 whole entry, looked up): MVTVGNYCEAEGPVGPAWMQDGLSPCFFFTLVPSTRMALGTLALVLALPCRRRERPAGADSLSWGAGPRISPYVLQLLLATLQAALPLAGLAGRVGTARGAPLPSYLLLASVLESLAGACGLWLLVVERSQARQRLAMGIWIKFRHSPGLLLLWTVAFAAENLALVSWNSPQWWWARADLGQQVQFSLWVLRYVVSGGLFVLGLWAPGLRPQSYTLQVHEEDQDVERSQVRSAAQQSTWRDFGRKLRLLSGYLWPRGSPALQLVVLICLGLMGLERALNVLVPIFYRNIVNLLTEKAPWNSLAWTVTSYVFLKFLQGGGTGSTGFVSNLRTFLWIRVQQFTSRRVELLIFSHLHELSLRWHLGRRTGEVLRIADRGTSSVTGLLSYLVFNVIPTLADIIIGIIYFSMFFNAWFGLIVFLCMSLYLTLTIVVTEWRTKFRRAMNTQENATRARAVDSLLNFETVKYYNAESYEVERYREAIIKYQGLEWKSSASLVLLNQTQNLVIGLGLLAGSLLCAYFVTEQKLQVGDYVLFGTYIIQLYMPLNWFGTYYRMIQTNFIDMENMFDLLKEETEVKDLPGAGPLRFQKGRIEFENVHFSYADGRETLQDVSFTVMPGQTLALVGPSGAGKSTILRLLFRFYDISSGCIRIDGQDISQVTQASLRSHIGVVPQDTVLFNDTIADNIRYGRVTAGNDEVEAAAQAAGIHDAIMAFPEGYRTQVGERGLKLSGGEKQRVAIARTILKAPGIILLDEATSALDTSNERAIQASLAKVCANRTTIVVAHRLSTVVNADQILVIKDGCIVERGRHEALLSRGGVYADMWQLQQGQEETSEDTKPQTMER
Chain of Beta-adrenergic receptor kinase 1 (Homo sapiens) (P25098 whole entry, looked up): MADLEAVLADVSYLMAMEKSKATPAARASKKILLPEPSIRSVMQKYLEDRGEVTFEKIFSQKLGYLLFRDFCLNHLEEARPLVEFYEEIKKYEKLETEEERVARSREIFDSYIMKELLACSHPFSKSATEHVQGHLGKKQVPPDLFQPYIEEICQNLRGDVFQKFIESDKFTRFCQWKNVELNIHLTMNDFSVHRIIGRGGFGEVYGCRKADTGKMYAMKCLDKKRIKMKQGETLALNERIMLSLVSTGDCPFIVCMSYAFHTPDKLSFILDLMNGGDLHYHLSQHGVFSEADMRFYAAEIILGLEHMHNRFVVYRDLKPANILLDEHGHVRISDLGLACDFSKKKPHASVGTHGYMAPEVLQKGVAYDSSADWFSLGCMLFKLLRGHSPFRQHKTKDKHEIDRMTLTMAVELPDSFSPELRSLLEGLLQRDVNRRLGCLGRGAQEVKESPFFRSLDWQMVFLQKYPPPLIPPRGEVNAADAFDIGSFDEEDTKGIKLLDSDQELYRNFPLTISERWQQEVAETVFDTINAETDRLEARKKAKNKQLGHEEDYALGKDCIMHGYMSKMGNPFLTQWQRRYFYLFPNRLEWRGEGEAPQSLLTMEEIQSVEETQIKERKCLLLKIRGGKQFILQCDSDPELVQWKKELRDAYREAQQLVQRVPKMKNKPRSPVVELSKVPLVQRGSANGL
Chain of Integrin beta-1 (Homo sapiens) + Integrin alpha-4 (Homo sapiens) (P05556 whole entry, looked up): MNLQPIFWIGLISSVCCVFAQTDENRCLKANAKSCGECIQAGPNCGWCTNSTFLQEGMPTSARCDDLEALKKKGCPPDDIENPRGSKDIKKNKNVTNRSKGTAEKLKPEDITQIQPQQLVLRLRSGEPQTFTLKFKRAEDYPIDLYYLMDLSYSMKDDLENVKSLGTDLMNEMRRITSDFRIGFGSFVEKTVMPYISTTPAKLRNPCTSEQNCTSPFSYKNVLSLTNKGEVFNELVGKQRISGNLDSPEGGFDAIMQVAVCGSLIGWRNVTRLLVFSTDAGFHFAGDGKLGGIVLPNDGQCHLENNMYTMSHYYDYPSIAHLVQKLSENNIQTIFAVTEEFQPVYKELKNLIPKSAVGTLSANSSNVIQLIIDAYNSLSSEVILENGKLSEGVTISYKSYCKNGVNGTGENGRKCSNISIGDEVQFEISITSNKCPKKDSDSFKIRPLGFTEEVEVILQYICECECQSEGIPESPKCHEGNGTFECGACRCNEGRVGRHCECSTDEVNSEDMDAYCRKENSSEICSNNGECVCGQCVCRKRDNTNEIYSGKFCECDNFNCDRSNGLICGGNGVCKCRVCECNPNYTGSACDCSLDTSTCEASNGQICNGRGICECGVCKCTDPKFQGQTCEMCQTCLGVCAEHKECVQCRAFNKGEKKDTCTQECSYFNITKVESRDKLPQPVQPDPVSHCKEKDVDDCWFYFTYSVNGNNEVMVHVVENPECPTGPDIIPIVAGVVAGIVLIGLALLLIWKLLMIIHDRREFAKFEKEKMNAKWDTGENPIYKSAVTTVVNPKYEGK
Chain of Integrin beta-1 (Homo sapiens) + Integrin alpha-4 (Homo sapiens) (P13612 whole entry, looked up): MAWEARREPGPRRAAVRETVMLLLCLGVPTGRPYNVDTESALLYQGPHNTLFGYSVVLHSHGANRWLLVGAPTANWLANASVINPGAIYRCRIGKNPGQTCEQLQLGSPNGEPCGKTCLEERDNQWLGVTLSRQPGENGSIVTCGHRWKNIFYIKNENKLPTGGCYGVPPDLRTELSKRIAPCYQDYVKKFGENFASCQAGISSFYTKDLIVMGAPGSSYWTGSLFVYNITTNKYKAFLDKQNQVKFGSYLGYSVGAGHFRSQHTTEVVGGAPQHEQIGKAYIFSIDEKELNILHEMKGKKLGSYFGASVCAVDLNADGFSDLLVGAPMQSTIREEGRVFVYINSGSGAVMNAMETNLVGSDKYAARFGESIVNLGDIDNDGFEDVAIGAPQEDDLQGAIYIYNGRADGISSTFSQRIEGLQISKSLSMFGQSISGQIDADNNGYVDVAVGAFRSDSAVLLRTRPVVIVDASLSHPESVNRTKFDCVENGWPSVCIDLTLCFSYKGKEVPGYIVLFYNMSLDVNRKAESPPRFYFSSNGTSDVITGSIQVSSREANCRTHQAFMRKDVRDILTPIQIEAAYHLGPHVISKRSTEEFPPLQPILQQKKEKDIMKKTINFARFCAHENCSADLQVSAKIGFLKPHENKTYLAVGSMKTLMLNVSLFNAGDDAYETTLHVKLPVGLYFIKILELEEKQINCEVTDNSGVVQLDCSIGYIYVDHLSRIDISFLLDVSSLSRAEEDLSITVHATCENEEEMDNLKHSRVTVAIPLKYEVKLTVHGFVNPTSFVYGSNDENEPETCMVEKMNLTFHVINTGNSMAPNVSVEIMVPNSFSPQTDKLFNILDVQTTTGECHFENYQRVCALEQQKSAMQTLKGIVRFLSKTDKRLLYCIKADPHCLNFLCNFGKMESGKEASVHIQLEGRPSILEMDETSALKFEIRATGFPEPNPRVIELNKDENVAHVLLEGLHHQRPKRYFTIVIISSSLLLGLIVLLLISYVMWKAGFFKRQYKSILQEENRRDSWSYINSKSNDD

Consider `COC(=O)c1ccc(-c2ncc(-c3cccc4ccccc34)o2)cc1`, for which the percent of DMSO control GFP in assay [1] is 98.2% (inactive). Also, the GFP response vs DMSO is 104% (inactive) in [2] and 125% (inactive) in assay [4]. Besides, in [3], the percent response of DMSO control was 105% (inactive). Further, the GFP response, % of DMSO in assay [5] is 109% (inactive). In addition, the double positive events in assay [6] is 61.1%. In assay [6], the vesicle binding response was 170% (inactive). Besides, the inhibition in assay [7] was -29.2% (inactive); in [11] it was 21.1% (inactive); in assay [15] it was 1% (inactive). Also, in [8], the superoxide response (% of plate) is 97.3% (inactive). Further, the aptamer binding inhibition in assay [9] was -1% (inactive). In addition, the values for the response in assay [10] and in assay [12] were -17.7% (inactive) and -15.9% (inactive), respectively. Besides, in assay [13], the binding (% of control) is 90.5% (inactive). Also, the efflux inhibition (fraction of control) in [14] is 0.17 (inactive). For the same compound, the differentiation response in assay [16] is 6.83% (inactive).

Turning to `O=C(c1ccc(Cl)cc1)C1CCCN(Cc2ccc(Oc3ncccn3)cc2)C1` (stereo not given), the percent of DMSO control GFP in assay [1] was 108% (inactive). In addition, the GFP response vs DMSO in assay [2] is 104% (inactive); in assay [4], 87.2% (inactive). The percent response of DMSO control in assay [3] is 106% (inactive). The GFP response, % of DMSO in assay [5] is 96.5% (inactive). Besides, in [6], the double positive events was determined as 65.7%. The vesicle binding response in assay [6] is 227% (inactive). The figures for the inhibition in assay [7], in assay [11] and in assay [15] were 24.4% (inactive), -1.25% (inactive) and 21% (inactive), respectively. Moreover, the superoxide response (% of plate) in assay [8] is 93.5% (inactive). The aptamer binding inhibition in assay [9] was 2% (inactive). The response was -3.98% (inactive) in assay [10] and 2.78% (inactive) in assay [12]. The binding (% of control) in [13] is 106% (inactive). Also, in assay [14], the efflux inhibition (fraction of control) was -0.12 (inactive). Moreover, the differentiation response in assay [16] is -6.03% (inactive).

Regarding `CCNC1=C(Cl)C(=O)c2ccccc2C1=O`, the percent of DMSO control GFP in assay [1] is 104% (inactive). The GFP response vs DMSO in [2] is 104% (inactive); in assay [4], 127% (inactive). Besides, the percent response of DMSO control in [3] is 91.8% (inactive). In assay [5], the GFP response, % of DMSO was 113% (inactive). The compound also came in with a double positive events in [6] of 59.8%. The vesicle binding response in assay [6] was 159% (inactive). For the same compound, the inhibition in assay [7] was 21% (inactive); in [11], -22.4% (inactive); in assay [15], -12% (inactive). Also, the superoxide response (% of plate) in [8] is 229% (inactive). Besides, the aptamer binding inhibition in [9] was 3% (inactive). Further, the response in assay [10] is -20% (inactive); in [12], 1.03% (inactive). Moreover, in assay [13], the binding (% of control) is 104% (inactive). In assay [14], the efflux inhibition (fraction of control) is -0.09 (inactive). The differentiation response in assay [16] is 0.92% (inactive).

For the compound `CCOC(=O)C1=C[C@]2(CC)CCCN3CCc4c(n1c1ccccc41)[C@@H]32`, in assay [1], the percent of DMSO control GFP is 98.4% (inactive). Further, the GFP response vs DMSO in assay [2] is 107% (inactive); in assay [4], 104% (inactive). For the same compound, the percent response of DMSO control in assay [3] is 96.6% (inactive). For the same compound, the GFP response, % of DMSO in assay [5] is 96.5% (inactive). The double positive events in assay [6] was 56.4%. Also, the vesicle binding response in [6] was 43.9% (inactive). Also, the inhibition in [7] was -4.6% (inactive); in assay [11], -10.5% (inactive); in assay [15] it was 8% (inactive). In addition, the superoxide response (% of plate) in [8] was 92.5% (inactive). In addition, the aptamer binding inhibition in assay [9] was -1% (inactive). Moreover, the response in assay [10] is -5% (inactive); in assay [12], 4.61% (inactive). Also, in assay [13], the binding (% of control) was 97.2% (inactive). Also, the efflux inhibition (fraction of control) in assay [14] was -0.23 (inactive). The differentiation response in [16] was -3.67% (inactive).

As to `CC(=O)c1cccc(NC(=O)N[C@@H](CC(C)C)C(=O)O)c1`, in assay [1], the percent of DMSO control GFP is 104% (inactive). For the same compound, the GFP response vs DMSO is 101% (inactive) in assay [2] and 96.6% (inactive) in assay [4]. Also, in [3], the percent response of DMSO control is 104% (inactive). Besides, in assay [5], the GFP response, % of DMSO is 104% (inactive). In [6], this compound returned a double positive events of 57.9%. In assay [6], the vesicle binding response is 230% (inactive). The inhibition is -9.79% (inactive) in assay [7], 17.6% (inactive) in [11] and 6% (inactive) in assay [15]. Also, in assay [8], the superoxide response (% of plate) is 109% (inactive). In assay [9], the aptamer binding inhibition was -2% (inactive). In addition, the response in [10] is -0.44% (inactive); in [12], -2.05% (inactive). Moreover, the binding (% of control) in assay [13] was 99.2% (inactive). The efflux inhibition (fraction of control) in [14] is 0.18 (inactive). In assay [16], the differentiation response was 9.04% (inactive).

(Values after PubChem BioAssay.)
